Experiment [1] relates to DLD1. Nature of the experiment: cell viability (CellTiter-Glo) relative to plate median (fraction of plate median); higher = more viable cells. The note with it: 5 µM; treatment time 24 h; reporter: 7TFP. The procedure, abridged: (§1)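 Per-well firefly luciferase or CellTiterGlo luminescence, normalised to the plate median, is what is reported. It was measured in colorectal cancer cells with stable lentiviral TCF/Wnt firefly luciferase reporters after a 24 h treatment with library compounds at a final 5 µM. The mean of two independent replicates is given.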
For orientation: ATP-based viability assays read luminescence as a measure of living cells.

Another experiment concerns HCT116. Described as above. Conditions: 5 µM; treatment time 24 h; reporter: TCF4/Wnt. The procedure, abridged:
as §1

Experiment [2] deals with SW480. The experiment is described as above. Conditions: 5 µM; treatment time 24 h; reporter: 7TFP. The procedure, abridged: as §1
Experiment [3] concerns DLD1. Nature of the experiment: TCF/Wnt firefly luciferase reporter signal relative to plate median (fraction of plate median); higher = higher Wnt reporter signal. The note with it: 5 µM; treatment time 24 h; reporter: 7TFP. The procedure, abridged: as §1
In experiment [4] the test system is SW480. The description is as above. Conditions: 5 µM; treatment time 24 h; reporter: 7TFP. The procedure, abridged:
as §1

Structures are written as SMILES. ± gives the standard deviation of the averaged measurements.

As to `Cc1ccc(Cl)c(Nc2ccccc2C(=O)O)c1Cl`, the cell viability was determined as 1.04 ± 0.067 with DLD1 [1], 1.06 ± 0.086 in the experiment with HCT116 and 1 ± 0.052 in the experiment with SW480 [2]. Also, the entries for the “TCF/Wnt firefly luciferase reporter signal” value with DLD1 [3] and with SW480 [4] were 1.04 ± 0.021 and 1.05 ± 0.064, respectively.
Turning to `COc1cc(NS(=O)(=O)c2ccc(N)cc2)nc(OC)n1`, the cell viability in the experiment on DLD1 [1] came to 0.9765 ± 0.0092; in the experiment with HCT116, 0.924 ± 0.031; with SW480 [2], 0.956 ± 0.063. In addition, the results for the “TCF/Wnt firefly luciferase reporter signal” value in the experiment on DLD1 [3] and with SW480 [4] were 0.895 ± 0.28 and 0.8105 ± 0.0064, respectively.
On to `CSc1ccc2c(c1)N(CCC1CCCCN1C)c1ccccc1S2` (stereo not given), for which the results for the cell viability in the experiment with DLD1 [1], in the experiment on HCT116 and with SW480 [2] were 1.01 ± 0.048, 1.02 ± 0.076 and 1.115 ± 0.0071, respectively. The “TCF/Wnt firefly luciferase reporter signal” value was found to be 0.928 ± 0.039 with DLD1 [3] and 0.895 ± 0.1 in the experiment on SW480 [4].
In the same order, the values of `CC(=O)Oc1cc2c(c(C)c1OC(C)=O)CC=C1[C@@]2(C)CC[C@@]2(C)C3C[C@](C)(C(=O)O)CC[C@]3(C)CC[C@]12C` (stereo not given in full) are 0.903 ± 0.12, 0.958 ± 0.16, 0.953 ± 0.081, 0.869 ± 0.064 and 0.898 ± 0.12.
As for `C[C@@H]1O[C@@H](OC[C@H]2O[C@@H](Oc3c(-c4ccc(O)c(O)c4)oc4cc(O)cc(O)c4c3=O)[C@H](O)[C@@H](O)[C@@H]2O)[C@H](O)[C@H](O)[C@H]1O` [RUTOSIDE  (rutin)], the cell viability with DLD1 [1] was 0.972; in the experiment with HCT116, 0.881 ± 0.16; in the experiment with SW480 [2] it was 1.01 ± 0.016. Further, the “TCF/Wnt firefly luciferase reporter signal” value in the experiment with DLD1 [3] worked out at 1.03 ± 0.042; in the experiment on SW480 [4], 0.769 ± 0.53.
As for `Cc1ccc(-c2cc(C(F)(F)F)nn2-c2ccc(S(N)(=O)=O)cc2)cc1`, the cell viability in the experiment with DLD1 [1] worked out at 0.972 ± 0.097; with HCT116, 1.02 ± 0.087; with SW480 [2], 0.987 ± 0.047. In addition, the “TCF/Wnt firefly luciferase reporter signal” value in the experiment with DLD1 [3] was determined as 0.919 ± 0.013; with SW480 [4] it was 0.947 ± 0.04.
As for `NC/C=C/C(=O)O`, the cell viability in the experiment on DLD1 [1] was found to be 1.03 ± 0.088; in the experiment with HCT116, 1.01 ± 0.095; in the experiment with SW480 [2], 1 ± 0.068. Moreover, the “TCF/Wnt firefly luciferase reporter signal” value in the experiment on DLD1 [3] came to 0.965 ± 0.079; in the experiment with SW480 [4] it was 1 ± 0.11.
